Data on 32 compounds can be found in PubChem BioAssay (Tox21).

Values joined by “and” are separate entries in the source; they are usually repeats but may differ in a detail not shown here. Equal values may be shown once. Inconclusive results are not listed. A structure can be active in one record and inactive in another. Active and inactive are the calls of the source. Unless noted, the call rests on the fitted dose curve; in most records, active means well fitted curve in the direction sought with a large enough effect in the repeat runs; inconclusive means weak or mixed curves; inactive means no such curve, though single readings can be large; an effect the other way counts as inactive or inconclusive.

Assay [1] in a line: qHTS assay for small molecules that induce genotoxicity in human embryonic kidney cells expressing luciferase-tagged ATAD5 (AID 651632). Further: nearly all actives have a fitted effect of over 15% in size. In outline: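 ATAD5-luc HEK293T, 2,000 cells/well; cpd or DMSO pin-transferred; 16 hr, 37C/5% CO2; Amplite 30 min RT; luminescence.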
For orientation: Quantitative high-throughput screening tests each substance at several concentrations.

A short description of assay [2]: qHTS assay for small molecule disruptors of the mitochondrial membrane potential - cell viability (AID 720634; calls by dose curve;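 further: human HepG2 liver cancer cells; series mostly up to about 83 µM; nearly all actives have a fitted effect of over 20% in size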). In short, it runs like this:
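Cells: HepG2, 2,000/well, attached overnight. Compound 1 hr, 37 C/5% CO2. +m-MPI dye, +CellTiter-Glo 30 min RT. Readout: luminescence (ATP).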

The nature of assay [3]: qHTS assay for small molecule disruptors of the mitochondrial membrane potential (AID 720635). Further: potency means the concentration at half of the fitted maximal effect. In outline:
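HepG2 cells exposed to compound 1 hr at 37C, then Mito-MPS dye 30 min. Ratio read of aggregate (540/590 nm) versus monomer (490/535 nm) fluorescence.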

Assay [4] can be described thus: qHTS assay to test for compound auto fluorescence at 590 nm (red) in HepG2 cells (AID 720674). In short, it runs like this:
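Fluorescence at 590 nm emission following 540 nm excitation was recorded from HepG2 wells one hour after compound transfer, with DMSO-only wells as vehicle and Rose Bengal sodium equivalency as the scale.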

A short description of assay [5]: qHTS assay to test for compound auto fluorescence at 535 nm (green) in HepG2 cells (AID 720675).
Assay [6] in a line: qHTS assay to test for compound auto fluorescence at 460 nm (blue) in HEK293 cells (AID 720678). In outline:
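Measured: blue fluorescence (Ex 405/Em 460 nm) of compound-treated HEK293 cells, incubated overnight at 37C with 5% CO2 and scaled to triamterene equivalents.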

A short description of assay [7]: qHTS assay to test for compound auto fluorescence at 590 nm (red) in HEK293 cells (AID 720679). In short, it runs like this: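 Using HEK293 cells at 2,000 per well, the screen added 23 nL of each compound after cell attachment and incubated overnight (37C, 5% CO2). The plate reader then captured red-label fluorescence, Ex/Em 540/590nm.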
Assay [8] is described as follows: qHTS assay for small molecule agonists of the p53 signaling pathway (AID 651631; calls by dose curve; further: nearly all actives have a fitted effect of over 15% in size; further: potency means the concentration at half of the fitted maximal effect). In short, it runs like this: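 HCT-116 cells carrying a beta-lactamase reporter under p53 response elements were dosed with compound for 16 h at 37 °C. LiveBLAzer B/G FRET substrate was then added for 2 h at room temperature, and fluorescence intensity was read to detect pathway agonism.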

A short description of assay [9]: qHTS assay for small molecules that induce genotoxicity in human embryonic kidney cells expressing luciferase-tagged ATAD5 - cell viability (AID 651634; calls by dose curve; further: nearly all actives have a fitted effect of over 25% in size). In outline:
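Fluorescence from CellTiter-Fluor, reporting protease activity within live cells, served as the viability read-out. HEK293T cells carrying luciferase-tagged ATAD5 had been treated with compound for 15.5 hr at 37C.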

A short description of assay [10]: qHTS assay for small molecule agonists of the p53 signaling pathway - cell viability (AID 651633; calls by dose curve;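 further: p53RE-bla HCT reporter cells with a stable beta-lactamase p53 reporter; series mostly up to about 83 µM; nearly all actives have a fitted effect of over 30% in size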). In short, it runs like this: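 p53RE-bla cells were treated with compound for 16 hours at 37 C. Cytotoxicity was then measured as CellTiter-Glo luminescence after 30 min at room temperature.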
On the % scale 0 is the no-effect control and ±100 the full control effect.

In the case of `CN=C(NC#N)NCCSCc1nc[nH]c1C`, the Potency entry in assay [1], in assay [2], in assay [3] and in [6] was “inactive” in each case. Also, the result in [4], in [5] and in assay [7] was inactive.

On to `O=Cc1ccc(CO)o1`, for which the Potency entry in [8], in assay [1], in assay [2], in [3] and in [6] was “inactive” throughout. Further, the call in assay [4], in [5] and in [7] was inactive.

Consider `CN1Cc2c(N)cccc2C(c2ccccc2)C1` (stereo not given), for which the Potency entry in [1], in assay [9], in [2], in assay [3] and in assay [6] was “inactive” each time. Besides, the compound was classed as inactive in assay [4], in assay [5] and in assay [7].

For the compound `Cc1cccc(C)c1[N+](=O)[O-]`, the Potency entry in assay [10], in [9], in assay [2], in assay [3] and in assay [6] was “inactive” each time. Also, the result in assay [4], in assay [5] and in assay [7] was inactive.

In the case of `CCCOC(=O)NCCCN(C)C`, the Potency entry in assay [8], in assay [1], in [2], in assay [3] and in assay [6] was “inactive” in each case. Further, the outcome in assay [4], in [5] and in [7] was inactive.

As for `CN1CCCC1=O`, the Potency result in assay [8], in assay [1], in assay [2], in assay [3] and in [6] was “inactive” each time. Moreover, the outcome in [4], in assay [5] and in [7] was inactive.

Take `CCCCCCCCCCCC(=O)N(C)CC(=O)O`: the Potency entry in assay [1], in assay [9], in assay [2] and in assay [6] was “inactive” throughout. For the same compound, the activity change, negative = cytotoxicity in [10] is 23.9% [at 8.08 µM] (inactive). The ratio activity, negative = MMP loss in assay [3] is 7.77% [at 8.08 µM] (inactive). Also, the result in assay [5] and in [7] was inactive.

On to `OCC(CO)(CO)CO`, for which the Potency entry in assay [1], in assay [9], in assay [2], in assay [3] and in assay [6] was “inactive” throughout. In addition, the compound was called inactive in [4], in assay [5] and in assay [7].

Turning to `CCCOCC(C)O` (stereo not given), the Potency result in [1], in [9], in assay [2] and in assay [6] was “inactive” each time. In assay [3], the Potency was 54.5 µM (active) and inactive. The compound was classed as inactive in assay [4], in [5] and in assay [7].

For the compound `O=c1n(CCCN2CCN(c3cccc(Cl)c3)CC2)nc2ccccn12`, the Potency result in [8], in [10], in [9], in assay [2], in [3] and in assay [6] was “inactive” throughout. For the same compound, the compound was classed as inactive in assay [4], in [5] and in [7].

For the compound `Nc1cccc(N)n1`, the Potency result in assay [1], in [2] and in assay [6] was “inactive” in each case. Also, in [3], the Potency was 14.8 µM (active) and 48.6 µM (active). Besides, the result in assay [5] and in assay [7] was inactive.

With `CCN(CC)CCNC(=O)c1ccc(N)cc1`, the Potency result in assay [1], in assay [10], in [9], in [2] and in assay [6] was “inactive” each time. In addition, the Potency in assay [3] is 13.3 µM (active). In addition, the compound was classed as inactive in assay [5] and in assay [7].

As for `O=C1CCCCCCCCCCC1`, the Potency entry in [1], in assay [9], in [2], in assay [3] and in assay [6] was “inactive” in each case. In addition, the result in [5] and in assay [7] was inactive.

Turning to `COc1cc(NC(=O)CC(C)=O)c(OC)cc1Cl`, the Potency result in assay [1], in assay [10], in assay [9], in assay [2], in [3] and in [6] was “inactive” in each case. The compound was classed as inactive in [5] and in assay [7].

Turning to `Cc1ncc(CO)c(CO)c1O`, the Potency entry in assay [8], in assay [10], in [9], in assay [2], in assay [3] and in assay [6] was “inactive” each time. Also, the compound was classed as inactive in assay [5] and in assay [7].

On to `CC(C=O)Cc1ccc(C(C)(C)C)cc1` (stereo not given), for which the Potency result in assay [1], in assay [10], in [2] and in assay [6] was “inactive” throughout. Also, the Potency in assay [3] was 61.1 µM (active). Further, the outcome in assay [5] and in assay [7] was inactive.

With `Clc1cccc(Cl)c1NC1=NCCN1`, the Potency result in assay [8], in assay [10], in assay [9], in [2], in assay [3] and in assay [6] was “inactive” in each case. Moreover, the call in [4], in [5] and in assay [7] was inactive.

For `C[n+]1ccn(CCO)c1`, the Potency entry in assay [1], in assay [10], in [9], in [2], in assay [3] and in assay [6] was “inactive” each time. The compound was classed as inactive in assay [5] and in assay [7].

Consider `C=C(C)CC(C)(C)C`, for which the Potency entry in assay [8], in assay [1], in [2] and in [6] was “inactive” in each case. The call in assay [5] and in assay [7] was inactive.

Consider `CO[Si](CCCNCCN)(OC)OC`, for which the Potency entry in assay [1], in [2], in [3] and in assay [6] was “inactive” throughout. For the same compound, the compound was called inactive in [5] and in assay [7].

As for `c1cnc2c(c1)ccc1cccnc12`, the Potency in assay [8] is 30.9 µM (active) and 24.3 µM (active); in assay [3] it was 30.6 µM (active). Moreover, the Potency entry in assay [1], in assay [2] and in assay [6] was “inactive” throughout. Also, the outcome in [4], in assay [5] and in assay [7] was inactive.

Take `CC1=CC(=O)CC(C)(C)C1`: the Potency entry in [8], in assay [10], in assay [9], in assay [2], in assay [3] and in [6] was “inactive” throughout. For the same compound, the compound was classed as inactive in assay [5] and in assay [7].

As for `CC[N+](CC)(CC(=O)Nc1c(C)cccc1C)Cc1ccccc1`, the Potency result in assay [1], in [9], in [2] and in assay [6] was “inactive” each time. The outcome in assay [4], in [5] and in assay [7] was inactive.

On to `COc1c(Cl)ccc(Cl)c1C(=O)O`, for which the Potency result in assay [1], in [10], in assay [9], in assay [2], in assay [3] and in assay [6] was “inactive” throughout. Besides, the compound was classed as inactive in assay [5] and in assay [7].

As for `C=C1C[C@]23C[C@@]1(O)CC[C@H]2[C@@]12C=C[C@H](O)[C@@](C)(C(=O)O1)[C@H]2[C@@H]3C(=O)O`, the Potency entry in assay [1], in assay [9], in [2], in [3] and in assay [6] was “inactive” each time. Moreover, the compound was classed as inactive in [4], in [5] and in assay [7].

As for `NCCNCCNCCN`, the Potency entry in [8], in assay [10], in [9], in assay [2], in [3] and in assay [6] was “inactive” each time. Besides, the result in assay [4], in assay [5] and in assay [7] was inactive.

With `Cc1ccccc1Cl`, the Potency entry in assay [8], in assay [1], in [2], in [3] and in assay [6] was “inactive” in each case. Moreover, the outcome in assay [4], in assay [5] and in assay [7] was inactive.

For the compound `C=CC(=O)NCOCCCC`, the Potency entry in assay [1], in [10], in assay [2], in assay [3] and in assay [6] was “inactive” throughout. The compound was classed as inactive in assay [5] and in assay [7].

On to `NC1CCCCC1N` (stereo not given), for which the Potency entry in assay [8], in assay [9] and in assay [6] was “inactive” throughout. Further, the outcome in [5] and in [7] was inactive.

In the case of `CC(C)c1ccc(C(C)C)cc1`, the Potency result in [8], in [1], in [2], in assay [3] and in [6] was “inactive” throughout. For the same compound, the outcome in assay [4], in assay [5] and in [7] was inactive.

Consider `O=C(NCC1CCCCN1)c1cc(OCC(F)(F)F)ccc1OCC(F)(F)F` (stereo not given), for which the Potency result in assay [8], in assay [10], in [2], in assay [3] and in assay [6] was “inactive” each time. In addition, the outcome in assay [4], in assay [5] and in assay [7] was inactive.

Regarding `CC(CN1c2ccccc2Sc2ccccc21)N(C)C` (stereo not given), the Potency result in assay [1], in [10], in [9], in [2] and in assay [6] was “inactive” throughout. Moreover, the result in assay [4], in [5] and in assay [7] was inactive.
